# The source made the active and inactive calls.
# Key:
# [1] = small-molecule microarray binders of probe aLefty2, primary screen, biochemical, biotinylated probe, 635/667 nm fluorescence (AID 1094); conditions: higher = more signal;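 note: score merges spot fluorescence near 667 nm with spot signal-to-noise ratio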
# [2] = system: Noggin (protein binding on small-molecule microarray); assay: Noggin binders on small-molecule microarray, primary screen, biochemical, 635/667 nm fluorescence (AID 1095); conditions: 635 nm fluorescence, higher = more signal;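 note: score merges 667 nm feature fluorescence with signal to noise over triplicate slides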
# [3] = biological target: Neurogenic locus notch homolog protein 3 (Homo sapiens) (UniProt Q9UM47); assay: NOTCH3 binders on small-molecule microarray, primary screen, biochemical, 635/667 nm fluorescence (AID 1096); conditions: NOTCH3 binding, 635 nm fluorescence, higher = more signal
# Neurogenic locus notch homolog protein 3 (Homo sapiens), sequence (Q9UM47 whole entry, looked up): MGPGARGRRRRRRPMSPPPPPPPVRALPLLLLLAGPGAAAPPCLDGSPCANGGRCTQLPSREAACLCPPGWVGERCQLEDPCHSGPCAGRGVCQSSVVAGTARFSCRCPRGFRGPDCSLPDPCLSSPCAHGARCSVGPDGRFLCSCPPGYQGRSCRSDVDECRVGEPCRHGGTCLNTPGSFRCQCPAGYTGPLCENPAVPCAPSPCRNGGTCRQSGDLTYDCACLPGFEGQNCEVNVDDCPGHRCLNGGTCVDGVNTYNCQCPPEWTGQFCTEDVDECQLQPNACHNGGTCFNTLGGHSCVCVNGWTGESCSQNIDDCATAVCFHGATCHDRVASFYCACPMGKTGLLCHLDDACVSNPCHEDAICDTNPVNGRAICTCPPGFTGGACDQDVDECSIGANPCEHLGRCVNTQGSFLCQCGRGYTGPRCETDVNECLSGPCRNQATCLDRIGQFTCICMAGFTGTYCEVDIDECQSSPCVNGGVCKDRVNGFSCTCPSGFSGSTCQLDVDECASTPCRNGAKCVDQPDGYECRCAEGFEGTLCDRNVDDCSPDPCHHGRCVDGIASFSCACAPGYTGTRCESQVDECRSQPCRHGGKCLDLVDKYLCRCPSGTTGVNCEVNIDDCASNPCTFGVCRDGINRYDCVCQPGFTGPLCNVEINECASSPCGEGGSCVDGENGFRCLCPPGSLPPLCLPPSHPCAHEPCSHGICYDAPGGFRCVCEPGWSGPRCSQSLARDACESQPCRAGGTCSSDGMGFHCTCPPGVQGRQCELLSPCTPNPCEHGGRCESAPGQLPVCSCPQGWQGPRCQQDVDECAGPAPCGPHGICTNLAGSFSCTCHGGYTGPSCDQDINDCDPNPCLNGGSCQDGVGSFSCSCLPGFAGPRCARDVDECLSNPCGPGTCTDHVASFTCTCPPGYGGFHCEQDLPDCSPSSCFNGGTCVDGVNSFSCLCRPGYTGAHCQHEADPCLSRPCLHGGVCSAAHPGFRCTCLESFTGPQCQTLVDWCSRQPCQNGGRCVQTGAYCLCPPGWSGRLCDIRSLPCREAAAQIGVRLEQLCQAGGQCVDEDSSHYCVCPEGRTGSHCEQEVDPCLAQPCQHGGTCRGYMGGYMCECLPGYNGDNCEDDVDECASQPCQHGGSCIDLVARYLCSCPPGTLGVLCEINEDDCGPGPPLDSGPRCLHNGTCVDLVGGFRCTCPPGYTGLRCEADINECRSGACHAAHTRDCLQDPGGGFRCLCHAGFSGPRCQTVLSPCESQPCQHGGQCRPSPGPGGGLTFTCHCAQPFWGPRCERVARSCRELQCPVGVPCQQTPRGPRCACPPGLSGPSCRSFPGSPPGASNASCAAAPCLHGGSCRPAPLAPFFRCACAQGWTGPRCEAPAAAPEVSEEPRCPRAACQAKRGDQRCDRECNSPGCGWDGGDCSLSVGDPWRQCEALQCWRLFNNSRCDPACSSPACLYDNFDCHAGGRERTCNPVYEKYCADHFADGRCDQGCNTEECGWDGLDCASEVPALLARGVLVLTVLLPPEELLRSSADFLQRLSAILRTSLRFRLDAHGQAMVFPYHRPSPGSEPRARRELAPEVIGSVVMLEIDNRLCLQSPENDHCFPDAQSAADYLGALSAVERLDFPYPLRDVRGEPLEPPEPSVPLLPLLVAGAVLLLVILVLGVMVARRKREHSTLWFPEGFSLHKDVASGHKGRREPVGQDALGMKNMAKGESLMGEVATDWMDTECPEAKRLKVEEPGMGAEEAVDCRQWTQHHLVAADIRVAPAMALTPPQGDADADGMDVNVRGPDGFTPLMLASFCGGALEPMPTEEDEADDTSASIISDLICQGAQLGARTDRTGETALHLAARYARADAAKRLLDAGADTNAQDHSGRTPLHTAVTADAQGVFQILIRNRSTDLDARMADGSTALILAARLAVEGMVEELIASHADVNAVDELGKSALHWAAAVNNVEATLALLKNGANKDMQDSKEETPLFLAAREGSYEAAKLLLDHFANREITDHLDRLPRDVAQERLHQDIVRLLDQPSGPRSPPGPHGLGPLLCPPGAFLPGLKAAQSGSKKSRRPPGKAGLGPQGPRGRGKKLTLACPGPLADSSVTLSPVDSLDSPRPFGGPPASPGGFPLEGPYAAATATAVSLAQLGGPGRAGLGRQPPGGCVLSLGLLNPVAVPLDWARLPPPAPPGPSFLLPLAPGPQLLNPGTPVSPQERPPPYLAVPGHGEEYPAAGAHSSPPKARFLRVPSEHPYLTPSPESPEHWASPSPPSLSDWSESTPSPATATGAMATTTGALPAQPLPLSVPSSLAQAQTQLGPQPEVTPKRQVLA
# [4] = small-molecule microarray binders of probe aEGFR, primary screen, biochemical, biotinylated probe, 635/667 nm fluorescence (AID 1097); conditions: higher = more signal;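 note: probe is a biotinylated anti-EGFR antibody binding compounds printed on slides; score combines fluorescence near 667 nm and signal to noise of each spot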
# [5] = system: Plasmodium falciparum Sir2 (PF13_0152, Sir2A); assay: pfSir2 binders on small-molecule microarrays, primary screen, biochemical, small-molecule microarray, 635 nm fluorescence (AID 1098); conditions: small-molecule microarray binding, fluorescence 635 nm; higher = more signal;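 note: score merges spot fluorescence intensity with its signal-to-noise ratio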
# [6] = small-molecule microarray binders of probe aDKK1, primary screen, biochemical, biotinylated probe, 635/667 nm fluorescence (AID 1099); conditions: higher = more signal;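 note: score merges 667nm spot fluorescence with signal to noise across triplicate slides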
# [7] = small-molecule microarray binders of probe aCHRDL2, primary screen, biochemical, biotinylated probe, 635/667 nm fluorescence (AID 1100); conditions: higher = more signal
# [8] = splicing luciferase reporter signal modulators, primary screen, spliceosome inhibition project, cell-based, HEK293, splice +/- reporter (AID 1101); conditions: luminescence, 24 h, higher = more signal, called active from +8 up or from −8 down;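 note: HEK293 cells carrying a splicing-competent luciferase reporter gene; test concentration not given here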
# [9] = biological target: Fibroblast growth factor 10 (Homo sapiens) (UniProt O15520); assay: FGF10 binders on small-molecule microarrays, primary screen, biochemical, small-molecule microarray, 635 nm fluorescence (AID 1102); conditions: FGF10 binding, fluorescence 635 nm, higher = more signal
# Fibroblast growth factor 10 (Homo sapiens), sequence (O15520 whole entry, looked up): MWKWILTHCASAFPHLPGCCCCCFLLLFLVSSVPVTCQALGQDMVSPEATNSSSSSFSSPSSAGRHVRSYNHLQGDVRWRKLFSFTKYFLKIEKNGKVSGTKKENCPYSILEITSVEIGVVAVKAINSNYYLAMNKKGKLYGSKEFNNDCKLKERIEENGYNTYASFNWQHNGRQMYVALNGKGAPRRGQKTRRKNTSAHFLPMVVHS
# [10] = system: glycogen synthase kinase-3 (GSK3A per assay name; protocol says GSK3B); assay: GSK3 binders on small-molecule microarrays, primary screen, biochemical, small-molecule microarray, 635 nm fluorescence, GSK3A (AID 1103); conditions: small-molecule microarray binding, fluorescence 635 nm; higher = more signal; note: the record names both GSK3A and GSK3B
# [11] = biological target: Epidermal growth factor receptor (Homo sapiens) (UniProt P00533); assay: EGFR binders on small-molecule microarrays, primary screen, biochemical, small-molecule microarray, 635 nm fluorescence (AID 1104); conditions: EGFR binding, higher = more signal;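 note: score merges 667 nm emission intensity with spot signal to noise over triplicate slides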
# Epidermal growth factor receptor (Homo sapiens), sequence (P00533 whole entry, looked up): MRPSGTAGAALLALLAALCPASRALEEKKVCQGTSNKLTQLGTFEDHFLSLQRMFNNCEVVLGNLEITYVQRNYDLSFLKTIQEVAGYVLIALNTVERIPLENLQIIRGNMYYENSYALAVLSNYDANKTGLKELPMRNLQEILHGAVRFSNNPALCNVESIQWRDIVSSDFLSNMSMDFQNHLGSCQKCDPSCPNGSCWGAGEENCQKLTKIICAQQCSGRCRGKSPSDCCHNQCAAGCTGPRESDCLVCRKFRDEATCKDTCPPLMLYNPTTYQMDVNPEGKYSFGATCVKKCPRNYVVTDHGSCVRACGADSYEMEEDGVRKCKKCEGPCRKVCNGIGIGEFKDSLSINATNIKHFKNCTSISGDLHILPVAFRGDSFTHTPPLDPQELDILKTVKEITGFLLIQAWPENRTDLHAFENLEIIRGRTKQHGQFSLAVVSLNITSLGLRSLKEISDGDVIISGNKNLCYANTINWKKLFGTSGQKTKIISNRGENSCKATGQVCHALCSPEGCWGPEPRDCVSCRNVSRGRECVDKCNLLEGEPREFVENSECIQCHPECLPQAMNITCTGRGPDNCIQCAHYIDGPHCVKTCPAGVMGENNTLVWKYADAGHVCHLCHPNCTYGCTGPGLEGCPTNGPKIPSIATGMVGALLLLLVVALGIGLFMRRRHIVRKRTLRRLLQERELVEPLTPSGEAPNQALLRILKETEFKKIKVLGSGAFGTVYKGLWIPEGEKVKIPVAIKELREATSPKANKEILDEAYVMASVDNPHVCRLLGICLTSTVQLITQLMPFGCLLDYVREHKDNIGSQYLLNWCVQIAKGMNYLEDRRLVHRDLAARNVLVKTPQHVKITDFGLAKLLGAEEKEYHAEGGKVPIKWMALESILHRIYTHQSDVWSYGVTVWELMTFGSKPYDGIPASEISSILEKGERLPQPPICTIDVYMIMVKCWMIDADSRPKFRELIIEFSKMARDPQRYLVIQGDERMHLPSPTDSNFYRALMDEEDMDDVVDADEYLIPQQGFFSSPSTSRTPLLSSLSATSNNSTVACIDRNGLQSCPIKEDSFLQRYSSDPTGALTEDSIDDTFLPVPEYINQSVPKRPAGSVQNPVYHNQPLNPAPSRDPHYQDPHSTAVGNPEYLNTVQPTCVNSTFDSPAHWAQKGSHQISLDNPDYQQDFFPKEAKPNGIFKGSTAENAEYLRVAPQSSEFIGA
# [12] = biological target: Follistatin-related protein 3 (Homo sapiens) (UniProt O95633); assay: FSTL3 binders on small-molecule microarrays, primary screen, biochemical, small-molecule microarray, 635 nm fluorescence (AID 1105); conditions: FSTL3 binding, higher = more signal;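 note: score merges emission near 667 nm and signal to noise per printed spot across three slides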
# Follistatin-related protein 3 (Homo sapiens), sequence (O95633 whole entry, looked up): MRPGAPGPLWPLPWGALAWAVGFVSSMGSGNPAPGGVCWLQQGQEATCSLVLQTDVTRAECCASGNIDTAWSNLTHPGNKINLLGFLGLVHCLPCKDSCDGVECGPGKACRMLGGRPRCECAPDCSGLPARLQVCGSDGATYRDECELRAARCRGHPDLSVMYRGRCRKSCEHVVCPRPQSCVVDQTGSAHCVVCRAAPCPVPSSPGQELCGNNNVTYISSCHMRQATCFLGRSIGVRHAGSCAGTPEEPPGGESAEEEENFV
# [13] = biological target: Dickkopf-related protein 1 (Homo sapiens) (UniProt O94907); assay: DKK1 binders on small-molecule microarrays, primary screen, biochemical, small-molecule microarray, 635 nm fluorescence scan (AID 1106); conditions: DKK1 binding, higher = more signal;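 note: score merges emission near 667 nm with signal to noise over three replicate slides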
# Dickkopf-related protein 1 (Homo sapiens), sequence (O94907 whole entry, looked up): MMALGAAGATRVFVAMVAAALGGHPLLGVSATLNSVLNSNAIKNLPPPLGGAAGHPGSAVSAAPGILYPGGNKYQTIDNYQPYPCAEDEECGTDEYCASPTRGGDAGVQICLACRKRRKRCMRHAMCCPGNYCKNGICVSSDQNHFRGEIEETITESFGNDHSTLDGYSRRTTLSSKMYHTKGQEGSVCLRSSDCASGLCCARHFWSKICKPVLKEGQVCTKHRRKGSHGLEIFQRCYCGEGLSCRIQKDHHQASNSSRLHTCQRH
# [14] = system: Inhibin beta A chain (activin A); assay: INHBA (activin A) binders on microarrays, primary screen, biochemical, small-molecule microarray, 635 nm fluorescence scan (AID 1107); conditions: small-molecule microarray binding, higher = more signal;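 note: mouse activin A protein probed at 4.33 µg/mL on printed slides; score merges bound-protein fluorescence near 667 nm with spot signal-to-noise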
# [15] = system: Human papillomavirus type 1a protein E7 (residues 44-93); assay: HPV1a E7 fragment binders on microarrays, primary screen, biochemical, small-molecule microarray, residues 44-93, 635 nm fluorescence (AID 1108); conditions: small-molecule microarray binding, fluorescence 635 nm; higher = more signal;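 note: E7 fragment applied at 1 µg/mL in TBST for 1 h at 4 C; score combines spot fluorescence with its signal to noise ratio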
# [16] = modulators of HCV replicon luciferase signal, primary screen, HCV replication inhibitor project, Huh7 cells, luciferase reporter (AID 1109); conditions: 48 h, higher = more signal;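 note: huh7 hepatoma cells harbouring a luciferase neomycin HCV replicon reporter; luciferase luminescence as measure of HCV replicon replication; test concentration not given here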
# [17] = biological target: Left-right determination factor 2 (Homo sapiens) (UniProt O00292); assay: LEFTY2 binders on small-molecule microarrays, primary screen, biochemical, small-molecule microarray, 635 nm fluorescence scan (AID 1110); conditions: LEFTY2 binding, higher = more signal
# Left-right determination factor 2 (Homo sapiens), sequence (O00292 whole entry, looked up): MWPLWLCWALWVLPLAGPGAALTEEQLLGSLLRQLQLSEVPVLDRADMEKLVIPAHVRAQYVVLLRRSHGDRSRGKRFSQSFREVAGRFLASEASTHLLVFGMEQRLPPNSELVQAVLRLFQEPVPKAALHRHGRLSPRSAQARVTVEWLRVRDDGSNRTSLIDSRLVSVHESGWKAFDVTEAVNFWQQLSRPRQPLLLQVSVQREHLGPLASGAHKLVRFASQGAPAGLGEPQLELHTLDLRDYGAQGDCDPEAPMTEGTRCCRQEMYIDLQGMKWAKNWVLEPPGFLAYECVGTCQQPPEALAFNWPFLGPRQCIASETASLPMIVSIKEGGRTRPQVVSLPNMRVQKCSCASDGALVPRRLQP
# [18] = biological target: Calmodulin-1 (Homo sapiens) (UniProt P0DP23); assay: CALM1 binders on microarrays, EGTA buffer, profiling panel, biochemical, small-molecule microarray, Cy5-labelled CALM1 (AID 1111); conditions: Cy5-CALM1 binding fluorescence, higher = more signal;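 note: labelled calmodulin applied in Tris saline Tween buffer holding calcium plus EGTA and DTT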
# [19] = biological target: Calmodulin-1 (Homo sapiens) (UniProt P0DP23); assay: calcium-bound CALM1 binders on microarrays, profiling panel, artefact control for SMM control-protein annotation, biochemical, small-molecule microarray, Cy5-labelled CALM1, plus calcium (AID 1112); conditions: Cy5-CALM1 binding fluorescence, higher = more signal;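 note: score merges spot fluorescence with signal to noise from triplicate slides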
# [20] = small-molecule microarray binders of probe aWnt5a, primary screen, biochemical, biotinylated probe, 635/667 nm fluorescence (AID 1113); conditions: higher = more signal;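 note: score merges 667 nm fluorescence intensity with signal-to-noise per printed feature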
SMILES,composite z-score [1],composite z-score [2],composite z-score [3],composite z-score [4],composite z-score [5],composite z-score [6],composite z-score [7],z-score [8],composite z-score [9],composite z-score [10],composite z-score [11],composite z-score [12],composite z-score [13],composite z-score [14],composite z-score [15],z-score [16],composite z-score [17],composite z-score [18],composite z-score [19],composite z-score [20]
C=CC[C@@H](OC(=O)Nc1ccc(SC)cc1)c1ccc(OCCO)cc1,0.214,-1.07,-0.525,-0.204,1.28,0.271,1.29,-1.83 (inactive),0.0292,-0.381,-1.4,-0.805,-1.42,-0.148,-0.318,2.1,-0.952,-0.0326,0.835,-0.208
CC(C)CNC(=O)[C@@H]1c2ccccc2C(=O)N(Cc2ccc(OC(F)(F)F)cc2)[C@H]1c1ccc(CO)cc1,-0.0329,1.3,1.04,0.0378,1.46,0.799,0.922,-0.787 (inactive),0.64,1.28,0.346,1.26,0.407,0.254,-0.491,-0.913,0.569,0.986,-0.614,0.0519
COc1ccc(CCNC(=O)[C@@]2(Sc3ccc(C)cc3)CC(=O)N(Cc3ccccc3)[C@@H]2c2ccc(CO)cc2I)cc1,-0.337,-0.814,-0.915,-0.119,1.16,-0.0607,0.566,-1.24 (inactive),-0.553,-0.407,-0.46,0.149,0.0928,0.761,0.152,-2.18,-1.46,-0.615,-0.0032,-0.17
CC(C)N1CC=CC23O[C@@H]4/C=C\CCCOC(=O)C4[C@H]2C(=O)N(CCCO)[C@@H]3C1=O (stereo not given in full),-0.221,-1.17,0.0751,-0.285,2.12,-0.201,0.787,0.073 (inactive),-0.352,-0.762,-1.64,-1.07,-1,0.967,-0.0197,-0.597,-1.83,-0.311,0.412,-0.14
O=C1N(CCS(=O)(=O)c2ccccc2)Cc2ccccc2[C@@H]2OC(c3ccc(OCCCO)cc3)=N[C@]12Cc1ccccc1,0.657,1.1,1.01,0.442,1.61,1.22,1.14,-0.127 (inactive),1.37,1.33,0.267,1.33,0.797,0.49,0.427,-1.4,0.533,1.88,0.189,0.0614
C=CCN1C(=O)[C@@]2(O[C@@H](CCO)[C@H]([Si](C)(C)c3ccc(OC)cc3)[C@H]2C)c2cc(N3C(=O)c4cccc5cccc3c45)ccc21,-0.156,-0.106,-0.0485,-0.147,1,-0.0284,0.392,-3.45 (inactive),0.102,0.307,-0.232,-0.189,-0.4,0.18,0.515,-5.15,-0.144,0.965,0.734,-0.176
COc1ccc([Si](C)(C)[C@@H]2[C@@H](CCn3cc([C@H](O)c4ccccc4)nn3)O[C@]3(C(=O)N(C)c4c(Br)cc(C)cc43)[C@H]2C)cc1,-0.0295,0.0639,-0.707,0.0089,-0.384,0.041,0.703,-3.07 (inactive),0.0565,-0.755,-0.212,-0.395,-0.248,0.206,-1.29,-4.23,0.287,-0.0327,0.0747,-0.157
C=CCNC(=O)[C@@H]1[C@H]2C(=O)O[C@H](c3ccccc3)[C@H](c3ccccc3)N2[C@H](c2ccc(O)cc2)[C@@]12C(=O)Nc1ccc(C#Cc3ccc(OC)cc3)cc12,0.0005,0.436,1.14,-0.0019,0.775,0.74,0.273,-0.934 (inactive),0.564,1.26,0.312,0.961,0.389,0.311,0.927,-2.67,0.239,1.61,0.941,-0.0236
